High-throughput results deposited in PubChem BioAssay by National Center for Advancing Translational Sciences (NCATS).
Cruzain noTriton: inhibitors of Trypanosoma cruzi cruzain without detergent | P25779 | purified cruzain, Z-FR-AMC fluorescence, no detergent | Potency, µM, most hits filed as inhibitors | actives 2.3% (n = 200,000) | AID 1476; note: nearly all actives have a fitted effect of over 40% in size
Target sequence (P25779 123-467 limits assumed): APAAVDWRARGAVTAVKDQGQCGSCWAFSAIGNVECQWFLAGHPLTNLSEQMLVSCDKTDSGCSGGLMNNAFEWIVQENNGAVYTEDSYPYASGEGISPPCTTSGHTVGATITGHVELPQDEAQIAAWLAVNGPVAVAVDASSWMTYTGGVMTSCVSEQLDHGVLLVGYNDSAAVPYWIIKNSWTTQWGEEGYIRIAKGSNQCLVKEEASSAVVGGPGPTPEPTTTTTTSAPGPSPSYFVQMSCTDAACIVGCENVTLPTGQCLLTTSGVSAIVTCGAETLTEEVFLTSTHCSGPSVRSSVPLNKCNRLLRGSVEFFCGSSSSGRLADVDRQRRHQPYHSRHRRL
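Purified cruzain at 1.5 nM, pre-incubated 15 min with compound at room temperature in 100 mM sodium acetate pH 5.5, 5 mM DTT, 0.00005% Triton X-100. Reaction started with 2 uM Z-FR-AMC; AMC fluorescence increase over 60 s gives rate.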
Cruzain inh Det: inhibitors of Trypanosoma cruzi cruzain with detergent; AID 1478; actives 0.43% (n = 200,000); Potency, µM, hits mostly inhibitors; purified cruzain, Z-FR-AMC fluorescence, 0.01% Triton; P25779; note: nearly all actives have a fitted effect of over 40% in size
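Steps: dispense cruzain (1.5 nM final) in acetate buffer pH 5.5 with DTT and 0.01% Triton X-100; pin-transfer compounds; incubate 15 min RT; add Z-FR-AMC (2 uM final); read fluorescence every 30 s, using the 60 s intensity change.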
Numbers stand for hits; . = inactive; ? = inconclusive. Only some compounds are listed: those with a hit (about 2.6% of all), similar ones and a draw of the others. Calls come from the whole dose curve; as a rule, active = well fitted curve in the direction sought with a large enough effect; inconclusive = small, poorly fitted or top-dose-only effect, or another doubt; inactive = no such curve, though single readings can be large; an effect the other way counts as inactive or inconclusive.

SMILES | Cruzain noTriton | Cruzain inh Det
CC(C)CCSc1nc2c(c(=O)n(C)c(=O)n2C)n1Cc1ccccc1Cl | . | .
Cc1ccc(CNc2nc3ccccc3n3nnnc23)cc1 | 32µM | .
CCC(C)Nc1sc(S(=O)(=O)CC)nc1S(=O)(=O)c1ccc(C)cc1 (stereo not drawn) | . | .
CCc1nnc(SCC(=O)Nc2cc(Cl)c(OC)cc2OC)c2cc3oc(C)cc3n12 | . | .
CN1C(=O)c2ccccc2Sc2ccc(NC(=O)N3CCN(c4cccc(Cl)c4)CC3)cc21 | . | .
CC(C)Cc1nn2c(=O)cc(COC(=O)c3ccc(NC(=O)CCc4ccccc4)cc3)nc2s1 | . | .
COc1ccc(/C=N/Nc2nnc(-c3ccccc3)c(=O)[nH]2)cc1 | . | .
Cc1ccc(/C=C2\SC(N3CCN(C(c4ccccc4)c4ccccc4)CC3)=NC2=O)o1 | 7.9µM | .
Nn1cnc2sc3c(c2c1=O)CCC3 | . | .
Cc1ccc(/C=C(\C#N)C(=O)Nc2ccc(Br)cc2)o1 | . | .
CCC(C(=O)NCCc1cc(OC)ccc1OC)n1nc(C)c2sc3ccccc3c2c1=O (stereo not drawn) | . | .
CCc1ccccc1N(CC)C(=O)c1cc2c(s1)-c1ccccc1SC2 | . | .
CCc1ccc(CNC(=O)CCn2c(=O)c3cccn3c3ccc(F)cc32)cc1 | ? | .
CC1CCC(C(=O)NC(C(=O)OCC(=O)c2ccc(Br)cc2)C(C)C)CC1 (stereo not drawn) | . | 14µM
O=C(COC(=O)CNC(=O)C1CCCCC1)Nc1ccc(Cl)cn1 | 6.31µM | 6.31µM
Cc1ccc2sc3ccc(NC(=O)c4ccccc4Cl)cc3c(=O)c2c1 | 25µM | .
CCOc1ccc(N2C(=O)CC(Sc3ncccn3)C2=O)cc1 (stereo not drawn) | . | .
CC1=C(c2ccc(C)cc2)S(=O)(=O)N(Cc2ccc(C(=O)Nc3ccccc3C)cc2)C1=O | ? | .
CNC(=O)NC(=O)C(C)OC(=O)c1c2c(nc3ccccc13)/C(=C/c1cccs1)CC2 (stereo not drawn) | . | .
CCn1nc(C)c2c(-c3ccccc3)cc(=O)n(C(C)C(=O)NCCc3ccccc3)c21 (stereo not drawn) | ? | .
COCc1cc(=O)[nH]c(Nc2nc(C)c3cc(OC)ccc3n2)n1 | . | .
Cc1c(C(=O)OC2CCCCC2)[nH]c2c1C(=O)CC(c1ccc(C(C)(C)C)cc1)C2 (stereo not drawn) | . | .
O=C(Nc1ccc(NC(=O)c2cc3ccccc3o2)cc1)c1ccccc1 | 3.2µM | .
COc1nc(Oc2ccc(=O)n(-c3ccccc3)n2)nc(N(C)C)n1 | . | .
CCOc1ccc(/C=C/C(=O)Nc2ccc(C(N)=O)cc2)cc1OC | . | .
SMILES | Cruzain noTriton | Cruzain inh Det
COc1ccc(CN=CC2=C(O)CNC2=O)cc1 | . | .
Cc1ccc(CCNC(=O)c2ccc3c(c2)c(C)c(C)n3Cc2ccccc2)cc1 | 13µM | .
O=C1N/C(=C/c2ccc(Br)cc2)C(O)=C1C=NCc1ccccc1 | 20µM | .
CCOC(=O)c1cc(-c2ccc(OC)cc2)n(CCC(=O)NC2CCCCC2)c1C | . | .
COc1ccc(C(=O)Nc2cc(C)c(O)c(-c3nc4ccccc4s3)c2)cc1OC | . | .
O=C(Cc1ccccc1)NCC(=O)OCC(=O)c1cccc([N+](=O)[O-])c1 | . | .
CCCSc1nc2c(cnn2-c2ccc(C)c(C)c2)c(=O)[nH]1 | . | .
OCCN1CCN(C(=S)c2ccc(Cl)c(Cl)c2)CC1 | 25µM | .
CCCCCCCCCCCCCCCCCCOC[C@H](COP(=O)([O-])OCC[N+](C)(C)C)OC(C)=O | . | .
Oc1ccccc1Nc1nc2ccccc2n2nnnc12 | ? | .
Cc1ccc(/C=C/C(=O)NC2CCCCCCC2)o1 | 20µM | 22.4µM
CCOC(=O)c1ccc(NC(=O)N2CCOc3ccccc32)cc1 | 10µM | .
COc1cccc(NC(=O)CSc2nc3n[nH]c(C)c3c(=N)n2-c2cccc(OC)c2)c1 | ? | .
CCn1c2ccccc2c2cc(NC(=O)COC(=O)c3cccc(S(=O)(=O)NC)c3)ccc21 | . | .
Cc1ccccc1CS(=O)(=O)c1nnc([C@H](CC(C)C)NC(=O)OC(C)(C)C)o1 | 25µM | 13µM
Cc1cc(Br)c(OCc2ccc(C(=O)N/N=C3\CC4CC=CC34)cc2)c(Br)c1 (stereo not drawn) | 20µM | .
C=Cc1ccc(CN2C(=O)c3ccccc3Sc3ccc(C(=O)OCc4ccco4)cc32)cc1 | 12.6µM | .
O=C(N/N=C/C=C/c1ccccc1[N+](=O)[O-])c1cc(-c2ccccc2)n[nH]1 | 25µM | .
COc1ccc(C2=NC3(CCCCCC3)N(CC(=O)Nc3cccc(Cl)c3)C2=O)cc1 | . | .
COc1ccc(N2CCN(CC(=O)Nc3nnc(-c4ccccc4)s3)CC2)cc1 | 25µM | .
COc1cccc(CNC(=O)CSc2ncc(S(=O)(=O)c3ccc(C)c(Cl)c3)c(=O)[nH]2)c1 | ? | .
Cc1ccc(OCCSc2nc3ccc(NC(=O)c4cccs4)cc3s2)cc1 | . | .
CCOc1ccccc1CNC(=O)C1CCN(Cc2cc3ccccc3n2Cc2ccccc2)CC1 | . | .
Cc1cccc(OCC(=O)N(Cc2cccc(Cl)c2)Cc2ccco2)c1C | . | .
C/C(=N\Nc1cccc2ccccc12)c1c(O)n(Cc2ccccc2)c(=O)[nH]c1=O | 10µM | .
SMILES | Cruzain noTriton | Cruzain inh Det
OCCNc1nc(Nc2ccccc2)nc2ccccc12 | 16µM | ?
Cc1cccc(C(=O)NCCc2nc3ccccc3n2Cc2ccc(Cl)cc2)c1 | ? | 7.9µM
O=C(NNC(=O)c1cccs1)c1ccc(Br)o1 | . | .
CCC(C)C(=O)Nc1nc(C)c(-c2csc(Nc3ccccc3OC)n2)s1 (stereo not drawn) | ? | .
COc1ccccc1CNC(=O)c1ccc(-c2nc(CN3CCc4ccccc43)c(C)o2)cc1 | ? | .
COc1cccc(NC(=O)Cn2c(=O)c3cccn3c3ccc(F)cc32)c1 | . | .
CCOc1ccc2nc(NC3=NC(c4ccc(OC)cc4)CC(=O)N3)nc(C)c2c1 (stereo not drawn) | ? | 8.91µM
CCOc1ccc(CCNC(=O)C2CCN(c3nnc(-n4cccc4)s3)CC2)cc1 | 16µM | .
Cc1cc(Cl)ccc1OCC(=O)N(Cc1ccc(N(C)C)cc1)CC1CCCO1 (stereo not drawn) | . | .
CC(C)c1nc2ccc(C(=O)NCCCN3CCN(c4ccccc4F)CC3)cc2o1 | . | .
COc1ccc(NC(=O)CN2C(=O)C(=O)c3ccccc32)c(OC)c1 | . | .
Cc1nc(NC(=O)/C=C/c2ccccc2)sc1C(=O)Nc1ccc(Cl)cc1 | . | .
Cc1ccc(C)c(SCC(=O)OCC(=O)Nc2ncc(C(F)(F)F)cc2Cl)c1 | . | ?
COc1cc(NS(=O)(=O)c2ccc(NC(=O)c3cccc(F)c3)cc2)nc(OC)n1 | . | .
COc1ccc(NC(=O)CN(c2ccc([N+](=O)[O-])cc2)S(=O)(=O)c2ccccc2)c(OC)c1 | . | .
Cc1nn(Cc2noc(C(=O)NC(C)c3ccccc3)n2)c(C)c1Br (stereo not drawn) | . | .
CCOc1ccccc1CNC(=O)c1cc2c(=O)n(Cc3ccco3)ccc2nc1C | ? | .
Cc1nn(Cc2ccccc2Cl)c2sc(C(=O)NC(C)(C)C)cc12 | . | .
Cc1cc(C)nc(SCc2nnc(SCC(=O)Nc3nc(-c4ccccc4)cs3)n2-c2ccccc2)n1 | ? | .
COc1ccccc1N/C(N)=N/c1nc(CSc2ccc(C)cc2)cc(=O)[nH]1 | ? | .
